Inconclusive results are not listed. A call without a number means that no potency is given here. Active and inactive are the calls of the source. Calls come from the whole dose curve; as a rule, active = well fitted cell-killing curve with a large enough effect in the repeat runs; inconclusive = weak or mixed curves, or effect the other way; inactive = flat fitted curve, though single readings scatter.
Legend:
[1] = cAMP Responsive Elements (CRE) small molecule antagonists, cell-based qHTS assay: qHTS cell viability counter screen (AID 2060913); note: nearly all actives have a fitted effect of over 40% in size
Method in brief: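 HEK293T CRE-bla, 2,000 cells/well, 18 h preincubation; cpd in DMSO + NKH477 0.25 uM final, 3 h 37 C/5% CO2; LiveBLAzer 2 h RT, then CellTiter-Glo 30 min RT, luminescence.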

[2] = cAMP Responsive Elements (CRE) small molecule agonists, cell-based qHTS assay: qHTS cell viability counter screen (AID 2060914);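 note: viability read after 3 h of compound exposure; nearly all actives have a fitted effect of over 50% in size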
Method in brief: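 HEK 293T CRE-bla; DMEM + 10% dialyzed FBS, 25 mM HEPES; 18 h pre-incubation; compound 3 h, 37 °C/5% CO2; CellTiter-Glo added after reporter read; luminescence after 30 min RT.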

SMILES | Potency [1] | Potency [2]
O=C(O)c1c(Cl)ccc(Cl)c1Cl | inactive | inactive
COc1ccc2[nH]c(S(=O)Cc3ncc(C)c(OC)c3C)nc2n1 (stereo not drawn) | inactive | inactive
CCCC/C=C/CCCCO | inactive | inactive
O=C(O)c1ccccc1[N+](=O)[O-] | inactive | inactive
CCNCCO | inactive | inactive
Nc1ccc2cc(S(=O)(=O)O)cc(O)c2c1 | inactive | inactive
FC(F)(F)C(Cl)Br (stereo not drawn) | inactive | inactive
Nc1nc(=O)n([C@@H]2O[C@H](CO)[C@@H](O)[C@@H]2F)cc1I | inactive | inactive
O=C1c2ccccc2C(=O)c2c(O)ccc(O)c21 | inactive | inactive

Source: PubChem BioAssay (Tox21)
